# Reference: PubChem BioAssay AID376 (PDSP, 2006)
# About 250 (12%) of roughly 2,000 compounds were called active. Cut-off read from the data, not from the text of the source: active = hERG blockade below about -20% or above about 20%; inactive = in between. Only a selection was taken, and actives are over-represented in it overall.
# Target: Voltage-gated inwardly rectifying potassium channel KCNH2 (Homo sapiens) (UniProt Q12809)
# Assay: KCNH2 potassium channel function modulators, cell-based (AID 376);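 note: 0% = buffer alone and 100% = reference blocker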
# Details: hERG-expressing cells, channel activity single-concentration screen; concentration not given here
# Chain of Voltage-gated inwardly rectifying potassium channel KCNH2 (Homo sapiens) (Q12809 whole entry, looked up): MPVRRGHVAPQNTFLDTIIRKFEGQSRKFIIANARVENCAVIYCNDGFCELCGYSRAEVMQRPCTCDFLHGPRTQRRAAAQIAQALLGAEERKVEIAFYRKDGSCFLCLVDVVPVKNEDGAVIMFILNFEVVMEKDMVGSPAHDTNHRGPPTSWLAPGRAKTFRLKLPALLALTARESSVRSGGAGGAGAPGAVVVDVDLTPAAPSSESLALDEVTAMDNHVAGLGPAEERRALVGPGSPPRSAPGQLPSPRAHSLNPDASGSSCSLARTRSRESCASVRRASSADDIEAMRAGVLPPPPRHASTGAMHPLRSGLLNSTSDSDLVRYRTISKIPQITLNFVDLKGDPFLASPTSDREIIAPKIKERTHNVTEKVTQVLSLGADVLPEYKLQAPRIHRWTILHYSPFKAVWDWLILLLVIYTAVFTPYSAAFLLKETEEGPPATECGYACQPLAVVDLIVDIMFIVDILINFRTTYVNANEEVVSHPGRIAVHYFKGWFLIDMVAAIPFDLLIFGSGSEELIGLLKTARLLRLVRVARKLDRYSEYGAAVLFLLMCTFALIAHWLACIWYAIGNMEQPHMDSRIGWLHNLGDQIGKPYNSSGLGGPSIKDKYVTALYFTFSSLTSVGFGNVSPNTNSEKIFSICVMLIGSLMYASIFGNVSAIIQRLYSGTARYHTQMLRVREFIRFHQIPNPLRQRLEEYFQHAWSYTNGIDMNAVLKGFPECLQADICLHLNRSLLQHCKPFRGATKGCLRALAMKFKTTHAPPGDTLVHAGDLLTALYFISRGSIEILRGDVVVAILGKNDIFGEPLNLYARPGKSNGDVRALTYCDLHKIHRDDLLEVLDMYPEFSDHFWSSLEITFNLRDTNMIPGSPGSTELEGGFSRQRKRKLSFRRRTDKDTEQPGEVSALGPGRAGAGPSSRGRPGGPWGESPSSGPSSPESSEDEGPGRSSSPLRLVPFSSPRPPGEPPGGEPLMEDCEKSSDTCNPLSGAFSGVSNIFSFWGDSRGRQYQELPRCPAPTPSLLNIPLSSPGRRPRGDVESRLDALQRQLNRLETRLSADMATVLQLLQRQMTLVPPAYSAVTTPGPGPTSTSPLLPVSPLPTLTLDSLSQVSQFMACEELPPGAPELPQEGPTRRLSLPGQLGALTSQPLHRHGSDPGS
row,Compound,hERG blockade
1,NS(=O)(=O)c1ccc(NCc2cnc3ccccc3n2)cc1,-7.4% (inactive)
2,O=C(Nc1c[nH]c(=O)[nH]c1=O)Oc1ccccc1,-11% (inactive)
3,COc1ccc(C=NNC(=O)O)cc1,-2.22% (inactive)
4,OCCNc1ncnc2nc[nH]c12,3.32% (inactive)
5,C[N+](C)(C)CCN[N+]1(C)CCCc2ccccc21 (stereo not drawn),13.2% (inactive)
6,O=C(O)c1ccccc1C(=O)c1ccc2c(c1)Cc1ccccc1-2,-16.1% (inactive)
7,N=C(N)SCc1ccc(Cl)cc1Cl (tested in a mixture with another compound),30.7% (active)
8,OC(COc1ccccc1)CN1CCCCC1 (stereo not drawn),-2.64% (inactive)
9,N#CC(C#N)=NNc1ccc2cn[nH]c2c1,-4.08% (inactive)
10,CC1(C)SC2C(NC(=O)Cc3ccccc3)C(=O)N2C1C(=O)O (stereo not drawn),1.04% (inactive)
11,O=C1c2ccccc2C(=O)c2c1ccc(C(=O)O)c2-c1ccc2ccccc2c1,66.5% (active)
12,O=C(O)CC(Nc1ccccc1)C(=O)O (stereo not drawn),12.6% (inactive)
13,O=C(NN=Cc1ccc2c(c1)CCC2)c1ccccc1O,7.38% (inactive)
14,Nc1nc(N)c(-c2cccc(C(F)(F)F)c2)c(Cc2cccc(C(F)(F)F)c2)n1,11% (inactive)
15,CC1(C)OCC(C2OC(On3nnc4ccc(Cl)cc43)C3OC(C)(C)OC23)O1 (stereo not drawn),12.7% (inactive)
16,CC(=O)CC(=O)Nc1ccc2ccccc2c1,2.34% (inactive)
17,O=C(O)C(=Cc1ccc(O)cc1)c1cccc2ccccc12,0.955% (inactive)
18,O=c1[nH]c2[nH]c(=S)[nH]c(=S)c2[nH]1,33.1% (active)
19,O=C(O)C1CCCCC1C(=O)Nc1nc2ccccc2[nH]1 (stereo not drawn),28.5% (active)
20,CN(C)Cc1cc(C(C)(C)C)cc(CN(C)C)c1O,6.58% (inactive)
21,CCN(CC)CC[n+]1ccc2c(C)c3[nH]c4ccc(O)cc4c3c(C)c2c1,45.4% (active)
22,Cc1sc2ccccc2[n+]1CCC(=O)O,-12.2% (inactive)
23,C[N+](C)(C)C(Cc1c[nH]c(=S)[nH]1)C(=O)O (stereo not drawn),-14% (inactive)
24,O=C(O)C1C2C=CC(O2)C1C(=O)NCc1ccncc1 (stereo not drawn),-11% (inactive)
25,S=C1SCN(C2CCCCCCCCCCC2)CN1C1CCCCCCCCCCC1,0.139% (inactive)
26,Cc1cc(Cl)ccc1Nc1sc(C(=O)c2cc3cc(Cl)ccc3o2)c(N)c1C#N,24% (active)
27,CC(C)(COC1CC2CCC1(C)C2(C)C)[N+](=O)[O-] (stereo not drawn),-4.38% (inactive)

row,Compound,hERG blockade
1,Oc1c(C(O)(c2ccccc2)c2ccc3ccccc3c2O)ccc2ccccc12,50.7% (active)
2,CC(=N[O-])C(C)=N[O-].CC(=N[O-])C(C)=N[O-].CC(=N[O-])C(C)=N[O-].CC(=N[O-])C(C)=N[O-].[Cu].[Cu],17.9% (inactive)
3,CC(NC(=O)c1ccccc1)(C(=O)O)C(=O)O,-6.84% (inactive)
4,c1ccc(B2OCC(C3OB(c4ccccc4)OC4COB(c5ccccc5)OC43)O2)cc1 (stereo not drawn),2.69% (inactive)
5,NC(N)=NC(N)=Nc1ccc(S(=O)(=O)O)cc1,-3.84% (inactive)
6,CN(C)CCNS(=O)(=O)N(C)C,6.32% (inactive)
7,O=[N+]([O-])c1ccc2c(N=Nc3ccc4ccccc4c3O)c(O)cc(S(=O)(=O)O)c2c1,23.1% (active)
8,Cc1cn(CCC(N)C(=O)O)c(=O)[nH]c1=O (stereo not drawn),2.71% (inactive)
9,c1cncc(CNc2ncn[nH]2)c1,-6.56% (inactive)
10,O=c1[nH]c(=S)[nH]c2c1CN(CCCN1CCOCC1)CN2,3% (inactive)
11,FC(F)(F)c1nc(SCc2ccc(Cl)cc2)n[nH]1,4.58% (inactive)
12,O=S(=O)(c1cnccc1N1CCN(CCO)CC1)N1CCCC1,-8.49% (inactive)
13,CCOc1ccc2nc3cc(N=Nc4ccc(N)nc4N)ccc3c(N)c2c1,19.7% (inactive)
14,CN1CCN(CCCNN)CC1,-5.53% (inactive)
15,CC(C)=CCNc1ncnc2nc[nH]c12,-6.5% (inactive)
16,Cc1cc(C)nc(NC(=O)COc2ccc(Cl)cc2)c1,16.6% (inactive)
17,O=C1c2cccc([N+](=O)[O-])c2C(=O)N1c1ncn[nH]1,24.2% (active)
18,COc1ccc(NCc2c(O)ccc3ccccc23)cc1,-7.42% (inactive)
19,O=C(O)c1[nH]c(=O)[nH]c(=O)c1CN1CCCCC1,-7.69% (inactive)
20,COc1ccc(C(Nc2ccccn2)c2cc(C(C)(C)C)cc(C(C)(C)C)c2O)cc1 (stereo not drawn),9.88% (inactive)
21,CN(C)CCCn1cnc2cc(Cl)c(Cl)cc21,5.34% (inactive)
22,CC(C)C1OC(C=Cc2ccccc2)OCC1(C)C (stereo not drawn),10.1% (inactive)
23,O=C(O)Cc1cccc2c(=O)cc(-c3ccccc3)oc12,-7.46% (inactive)
24,O=C(O)C1CC=CCC1C(=O)Nc1cccc(O)c1 (stereo not drawn),7.36% (inactive)
25,CN1CC(c2ccccc2)C(O)(C2(c3ccccc3)CN(C)CC(c3ccccc3)C2=O)C(c2ccccc2)C1 (stereo not drawn),20.8% (active)
26,CC(C(=O)c1ccccc1)C(c1ccccc1)N1CCOCC1 (stereo not drawn),-13.1% (inactive)
